Laboratory results as given in PubChem BioAssay AID1347420 (Sanford-Burnham Center for Chemical Genomics, 2020).
Among all 1,300 compounds or so, about 980 (75%) were called active. Inconclusive results (about 4%) are left out. The list shows a part of the results.

What follows are molecules tested against Sulfhydryl oxidase 1 (Homo sapiens) (UniProt O00391) (assay: QSOX1 enzyme inhibitors, primary screen, biochemical, HyperBlu H2O2 luminescence, HTS (AID 1347420; further: values above 100% were filed as inconclusive)). Details: recombinant QSOX1, HyperBlu H2O2 luminescence, at 12.5 µM, hits give high values; active = any value above zero unless noted.
Sulfhydryl oxidase 1 (Homo sapiens), sequence (O00391 whole entry, looked up): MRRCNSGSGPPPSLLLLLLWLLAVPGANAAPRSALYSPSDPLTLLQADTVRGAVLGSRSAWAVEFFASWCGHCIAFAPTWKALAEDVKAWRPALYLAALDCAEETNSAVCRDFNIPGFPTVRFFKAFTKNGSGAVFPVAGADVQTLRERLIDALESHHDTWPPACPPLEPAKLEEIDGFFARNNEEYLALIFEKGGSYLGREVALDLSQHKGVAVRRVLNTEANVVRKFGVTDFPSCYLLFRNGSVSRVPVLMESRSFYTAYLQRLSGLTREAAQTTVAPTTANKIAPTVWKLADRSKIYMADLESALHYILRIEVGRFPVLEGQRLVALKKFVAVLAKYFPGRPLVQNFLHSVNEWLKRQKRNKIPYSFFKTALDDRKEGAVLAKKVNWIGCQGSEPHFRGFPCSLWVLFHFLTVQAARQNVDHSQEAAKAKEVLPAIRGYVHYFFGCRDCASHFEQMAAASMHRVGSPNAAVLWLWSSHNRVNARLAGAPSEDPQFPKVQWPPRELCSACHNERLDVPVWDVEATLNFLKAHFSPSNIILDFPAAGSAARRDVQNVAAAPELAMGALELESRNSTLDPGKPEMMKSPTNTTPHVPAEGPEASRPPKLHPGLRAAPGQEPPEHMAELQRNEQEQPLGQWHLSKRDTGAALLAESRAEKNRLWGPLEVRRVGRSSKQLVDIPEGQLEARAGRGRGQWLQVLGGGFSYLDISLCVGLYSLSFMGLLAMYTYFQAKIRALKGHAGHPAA

| SMILES | inhibition |
| --- | --- |
| COc1ccc2c(c1O)-c1cccc3c1[C@@H](C2)N(C)CC3 | 39% (active) |
| Clc1ccc(N2CC3CCC(C2)N3)nn1 | 25.6% (active) |
| C=C(C)[C@H]1Cc2c(ccc3c2O[C@@H]2COc4cc(OC)c(OC)cc4[C@@H]2C3=O)O1 | -11.7% [setting not given] (inactive) |
| NC(N)=NOCC[C@H](N)C(=O)O | -0.8% [setting not given] (inactive) |
| Clc1cnc(Oc2ccc(Oc3ncc(Cl)cc3Cl)cc2)c(Cl)c1 | 10.6% [setting not given] (active) |
| Cc1nccc2c1[nH]c1ccccc12 | 8.6% [setting not given] (active) |
| NCC(CC(=O)O)c1ccc(Cl)cc1 (configuration not stated) | 0% [setting not given] (inactive) |
| CCCN(CCC)[C@H]1CCc2c(F)ccc(O)c2C1 | 17.9% (active) |
| COc1ccc2[nH]cc(CCN)c2c1 | -0.1% [setting not given] (inactive) |
| CCCCc1ccc(C(=O)O)nc1 | 5.9% (active) |
| NC(=O)CN1CC(O)CC1=O (configuration not stated) | 15.4% [setting not given] (active) |
| CN1CCc2cc(O)cc3c2[C@H]1Cc1ccc(O)c(O)c1-3 | 94% (active) |
| COc1ccc(CNC(=O)/C=C/c2ccc3[nH]cc(CCN(C)C)c3c2)cc1 | 4.8% [setting not given] (active) |
| CN1CCC(c2c[nH]c3ccc(O)cc23)CC1 | 84% (active) |
| Cc1sc2ccccc2c1CC1=NCCN1 | 9.6% (active) |
| CC(CCc1ccccc1)NC(C)C(O)c1ccc(O)cc1 (configuration not stated) | 28.5% (active) |
| O=C1C=CC(=O)C=C1 | 16.8% (active) |
| CC12CCC3C(CCC4=C(O)C(=O)CCC43C)C1CCC2=O (configuration not stated) | 1.5% [setting not given] (active) |
| NCc1cc(=O)[nH]o1 | 10.1% (active) |
| NC(=O)c1ccc(OCC(O)CN2CC=C(c3ccc(F)cc3)CC2)cc1 (configuration not stated) | -3.1% (inactive) |
| CCC1(c2ccc(N)cc2)CCC(=O)NC1=O (configuration not stated) | 27.6% [setting not given] (active) |
| NC(N)=NOCCC(N)C(=O)O (configuration not stated) | 8.2% (active) |
| O=c1[nH]oc2c1CCNC2 | 8.4% (active) |
| NCCc1c[nH]c2ccccc12 | 1.9% [setting not given] (active) |
| O=P1(N(CCCl)CCCl)NCCCO1 (configuration not stated) | -3.8% (inactive) |
| Cn1cnc(CCN)c1 | 10.9% (active) |
| NCCc1ccc(O)cc1 | 14.4% [setting not given] (active) |
